Test results: PubChem BioAssay (NCATS)
Inconclusive results are not listed. Calls of active or inactive are those of the source. Calls follow the shape of the dose curve; as a rule, active = well fitted curve in the direction sought with a large enough effect; inconclusive = small, poorly fitted or top-dose-only effect, or another doubt; inactive = no such curve, though single readings can be large; an effect the other way counts as inactive or inconclusive. Where a SMILES comes first, the peptide text is derived from it. [ ]: non-standard residue; d: D form. PhLac = O=C(O)[CH](O)Cc1ccccc1; NMeV = CN[CH](C(=O)O)C(C)C

What was measured:
CRL-7250 = normal cell line; experiment: Cytotoxic Profiling of Annotated Libraries Using Quantitative High-Throughput Screening (AID 1296008); conditions: Five cell lines viability, CellTiter-Glo ATP luminescence, 48-72 h; max response: active compounds read low; also: nearly all actives have a fitted effect of over 60% in size; as to max response: % is scaled to controls: 0 for no effect and ±100 for the full control effect
Method in brief: (§1)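 Cells exposed to compounds for 48 or 72 hr at 37 degrees Celsius. Viability read as ATP-coupled luminescence with CellTiter-Glo after 10 min at room temperature.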

HEK293 = experiment: as above; conditions: Five cell lines viability, CellTiter-Glo ATP luminescence, 48-72 h; max response: active compounds read low
Method in brief: as §1

HaCat = experiment: as above; conditions: Five cell lines viability, CellTiter-Glo ATP luminescence, 48-72 h; max response: active compounds read low
Method in brief: as §1

KB-3-1 = experiment: as above; conditions: Five cell lines viability, CellTiter-Glo ATP luminescence, 48-72 h; max response: active compounds read low
Method in brief: as §1

NIH3T3 [1] = experiment: as above; conditions: Five cell lines viability, CellTiter-Glo ATP luminescence, 48-72 h; max response: active compounds read low
Method in brief: as §1

HEK293T = experiment: qHTS assay to identify novel small-molecules to repurpose for Merkel cell carcinoma treatment (AID 1296009); conditions: MCC and control cell lines, CellTiter-Glo viability, 72 h; series mostly up to 44.8 µM; also: nearly all actives have a fitted effect of over 60% in size
Method in brief: (§2)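 Dose-response viability screen; 72 hr exposure at 37 degree celsius; CellTiter-Glo added, 10 min room temperature, luminescence read; RLUs scaled between no-cell and DMSO wells.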

NIH3T3 [2] = experiment: as above; conditions: MCC and control cell lines, CellTiter-Glo viability, 72 h; at 44.8 µM (top of the series) unless noted
Method in brief: as §2

C33A = experiment: Primary qHTS to identify gynecologic anti-cancer compounds using libraries of approved drugs and bioactive compounds (AID 1345084); conditions: Gynecologic cancer cell panel viability, ATPlite luminescence, 48 h; series mostly up to 57.5 µM; also: % is scaled to controls: 0 for no effect and ±100 for the full control effect; nearly all actives have a fitted effect of over 55% in size
Method in brief: (§3)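 Cell viability after 48 h drug treatment, ATPlite luminescence readout; five doses.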

CAOV3 = experiment: as above; conditions: Gynecologic cancer cell panel viability, ATPlite luminescence, 48 h; series mostly up to 57.5 µM
Method in brief: as §3

Es-2 = experiment: as above; conditions: Gynecologic cancer cell panel viability, ATPlite luminescence, 48 h; series mostly up to 57.5 µM
Method in brief: as §3

HeLa = experiment: as above; conditions: Gynecologic cancer cell panel viability, ATPlite luminescence, 48 h; series mostly up to 57.5 µM
Method in brief: as §3

CASKI = experiment: as above; conditions: Gynecologic cancer cell panel viability, ATPlite luminescence, 48 h; series mostly up to 57.5 µM
Method in brief: as §3

O=C(O)c1cnn(-c2nc3cc(OC(F)(F)F)c(Cl)cc3[nH]2)c1
inactive: max response (CRL-7250) -25.2% | outcome (HEK293) | max response (HaCat) 3.71% | max response (KB-3-1) 4.77% | outcome (NIH3T3 [1]) | Potency (HEK293T) | outcome (NIH3T3 [2]) | Potency (C33A) | Potency (CAOV3) | Potency (Es-2) | Potency (HeLa)

C=CC1(C)CC(O)C2(CCC3C(C)(C(=O)O)CCCC3(C)C2=O)C1 (configuration not stated)
inactive: max response (CRL-7250) -1.04% | outcome (HEK293) | max response (HaCat) -1.18% | outcome (KB-3-1) | max response (NIH3T3 [1]) 1.85% | Potency (HEK293T) | Potency (C33A) | Potency (CAOV3) | Potency (CASKI) | Potency (Es-2) | Potency (HeLa)

O=S(=O)(Nc1ccc(C(O)(C(F)(F)F)C(F)(F)F)cc1)c1cccs1
inactive: max response (CRL-7250) 2.89% | outcome (HEK293) | max response (HaCat) 2.6% | max response (KB-3-1) 6.97% | outcome (NIH3T3 [1]) | Potency (HEK293T) | outcome (NIH3T3 [2]) | Potency (C33A) | Potency (CAOV3) | Potency (CASKI) | Potency (Es-2) | Potency (HeLa)

CC(C)C(C(=O)N1CCCC1C(=O)O)N(C)C(=O)C(O)Cc1ccccc1 (configuration not stated) (H-[PhLac]-[NMeV]-Pro-OH; configuration not given here)
inactive: outcome (CRL-7250) | outcome (HEK293) | max response (HaCat) -7.13% | outcome (KB-3-1) | max response (NIH3T3 [1]) -4.85% | Potency (HEK293T) | Potency (C33A) | Potency (CAOV3) | Potency (CASKI) | Potency (Es-2) | Potency (HeLa)

Nc1nonc1C(=Nc1ccc(F)c(Cl)c1)NO
inactive: max response (CRL-7250) -22.8% | outcome (HEK293) | max response (HaCat) -3.71% | outcome (KB-3-1) | outcome (NIH3T3 [1]) | Potency (HEK293T) | outcome (NIH3T3 [2]) | Potency (C33A) | Potency (CAOV3) | Potency (CASKI) | Potency (Es-2) | Potency (HeLa)

C=C1C(O[C@@H]2O[C@H](CO)[C@@H](O)[C@H](O)[C@@H]2O)CC2C(C)(C)C(O)CCC2(C)C1CC/C(C)=C\CO (some centres not stated)
inactive: max response (CRL-7250) -10.8% | outcome (HEK293) | max response (HaCat) -5.23% | outcome (KB-3-1) | max response (NIH3T3 [1]) -3.89% | Potency (HEK293T) | Potency (C33A) | Potency (CAOV3) | Potency (CASKI) | Potency (Es-2) | Potency (HeLa)

COc1ccc([C@@H]2N[C@H](C(=O)O)Cc3c2[nH]c2ccccc32)cc1CN1CCN(c2ccccc2F)CC1
inactive: max response (CRL-7250) -3.7% | outcome (HEK293) | max response (HaCat) 1.36% | max response (KB-3-1) -4.47% | outcome (NIH3T3 [1]) | Potency (HEK293T) | outcome (NIH3T3 [2]) | Potency (C33A) | Potency (CASKI) | Potency (Es-2) | Potency (HeLa)

O=c1c2ccccc2nc2n1CCC2O (configuration not stated)
inactive: outcome (CRL-7250) | outcome (HEK293) | max response (HaCat) 4.07% | outcome (KB-3-1) | max response (NIH3T3 [1]) 2.87% | Potency (HEK293T) | Potency (C33A) | Potency (CAOV3) | Potency (CASKI) | Potency (Es-2) | Potency (HeLa)

C[C@@H]1O[C@@H](O[C@H]2[C@H](O[C@H]3CC[C@@]4(C)C(CC[C@]5(C)C4CC=C4C6CC(C)(C)CC[C@]6(C(=O)O[C@@H]6O[C@H](CO[C@@H]7O[C@H](CO)[C@@H](O[C@@H]8O[C@@H](C)[C@H](O)[C@@H](O)[C@H]8O)[C@H](O)[C@H]7O)[C@@H](O)[C@H](O)[C@H]6O)CC[C@]45C)[C@]3(C)CO)OC[C@H](O)[C@@H]2O)[C@H](O)[C@H](O)[C@H]1O (some centres not stated)
inactive: outcome (CRL-7250) | outcome (HEK293) | max response (HaCat) -8.43% | max response (KB-3-1) 4.12% | max response (NIH3T3 [1]) -6.66% | outcome (HEK293T) inactive [at 9.27 µM] | activity change, negative = cytotoxicity (C33A) -8.84% [at 6.55 µM] | activity change, negative = cytotoxicity (CAOV3) 1.96% [at 6.55 µM] | activity change, negative = cytotoxicity (CASKI) -8.63% [at 6.55 µM] | activity change, negative = cytotoxicity (Es-2) 23.6% [at 6.55 µM] | activity change, negative = cytotoxicity (HeLa) -1.03% [at 6.55 µM]

CC(C)(C)NCc1cc(Nc2ccnc3cc(Cl)ccc23)c2c(c1O)CCCC2
inactive: max response (CRL-7250) 1.77% | outcome (HEK293) | max response (HaCat) -6.14% | max response (KB-3-1) 7.98% | outcome (NIH3T3 [1]) | outcome (HEK293T) inactive [at 0.588 µM] | outcome (NIH3T3 [2]) inactive [at 0.588 µM] | activity change, negative = cytotoxicity (C33A) 15.8% [at 0.462 µM] | activity change, negative = cytotoxicity (CAOV3) -2.51% [at 0.462 µM] | activity change, negative = cytotoxicity (CASKI) 10.8% [at 0.462 µM] | activity change, negative = cytotoxicity (Es-2) 6.55% [at 0.462 µM] | activity change, negative = cytotoxicity (HeLa) 9.09% [at 0.462 µM]

CCN(c1cc(C#CCN2CCOCC2)cc(C(=O)NCc2c(C)cc(C)[nH]c2=O)c1C)C1CCC(N(C)CCOC)CC1 (configuration not stated)
inactive: outcome (CRL-7250) | outcome (HEK293) | max response (HaCat) -3.84% | outcome (KB-3-1) | outcome (NIH3T3 [1]) | Potency (HEK293T) | outcome (NIH3T3 [2]) | Potency (C33A) | Potency (CASKI) | Potency (Es-2) | Potency (HeLa)

Cc1ccc(Sc2cncc3sc(C(N)=O)cc23)cc1
inactive: outcome (CRL-7250) | outcome (HEK293) | max response (HaCat) -4.86% | outcome (KB-3-1) | outcome (NIH3T3 [1]) | Potency (HEK293T) | outcome (NIH3T3 [2]) | Potency (CAOV3) | Potency (Es-2) | Potency (HeLa)

C[C@@H]1C[C@H](O)/C=C/[C@H](O)[C@@H](O)CC(=O)O1
inactive: max response (CRL-7250) 2.61% | outcome (HEK293) | max response (HaCat) 3.57% | outcome (KB-3-1) | outcome (NIH3T3 [1]) | Potency (HEK293T) | outcome (NIH3T3 [2]) | Potency (C33A) | Potency (CAOV3) | Potency (CASKI) | Potency (Es-2) | Potency (HeLa)

C=CC(C)(O)CO[C@@H]1O[C@H](CO)[C@@H](O)[C@H](O)[C@H]1O (some centres not stated)
inactive: max response (CRL-7250) -1.51% | outcome (HEK293) | max response (HaCat) -30.3% | max response (KB-3-1) 1.27% | max response (NIH3T3 [1]) -4.31% | Potency (HEK293T) | Potency (C33A) | Potency (CAOV3) | Potency (CASKI) | Potency (Es-2) | Potency (HeLa)
